Screens from PubChem.
KCC2 mod = KCC2 cotransporter modulators, thallium flux, primary screen, cell-based, HEK293 KCC2, FluoZin-2 fluorescence, MLSMR; Solute carrier family 12 member 5 (Homo sapiens), Q9H2X9; KCC2 cells, thallium flux FluoZin-2 fluorescence; B-score of Tl+ flux slope (higher = more flux/activation; lower = inhibition) at 10 µM; actives 2.2% (n = 190,000);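 active means thallium flux slope and its plate-corrected score both differing from the plate sample mean at a set confidence after two filtering rounds, in either direction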;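 further: slope of fluorescence scaled to starting intensity during 10 to 20 s after thallium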
EP2 antag = human EP2 receptor antagonists, primary screen, TR-FRET cAMP, C6 glioma cells; C6 glioma cells expressing human EP2; cells stimulated with saturating PGE2; inhibition, % at 25 µM; actives 0.52% (n = 260,000);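 active means percent inhibition above 40 after rounding to a whole number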;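 further: rat C6 glioma host cells with rolipram phosphodiesterase inhibitor present; the protocol text gives 20 µM as final concentration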
S1P3 antag = S1P3 receptor antagonists, primary screen, cell-based | Sphingosine 1-phosphate receptor 3 (Homo sapiens), Q99500 | CHO S1P3 NFAT-BLA reporter, FRET fluorescence, antagonist mode | inhibition, % at 4.98 µM | actives 0.27% (n = 170,000) | AID 485, 2006;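 active means inhibition above the plate cutoff, the mean inhibition of test wells on that plate plus 3 SD, cut at about 28% in these data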;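 further: cells challenged with S1P at its EC80 of 0.8 µM; blue over green emission ratio from cleaved BLA substrate after 4 h stimulation; 0% = S1P-stimulated wells and 100% = unstimulated DMSO-only wells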
Target sequence (Q99500 whole entry, looked up): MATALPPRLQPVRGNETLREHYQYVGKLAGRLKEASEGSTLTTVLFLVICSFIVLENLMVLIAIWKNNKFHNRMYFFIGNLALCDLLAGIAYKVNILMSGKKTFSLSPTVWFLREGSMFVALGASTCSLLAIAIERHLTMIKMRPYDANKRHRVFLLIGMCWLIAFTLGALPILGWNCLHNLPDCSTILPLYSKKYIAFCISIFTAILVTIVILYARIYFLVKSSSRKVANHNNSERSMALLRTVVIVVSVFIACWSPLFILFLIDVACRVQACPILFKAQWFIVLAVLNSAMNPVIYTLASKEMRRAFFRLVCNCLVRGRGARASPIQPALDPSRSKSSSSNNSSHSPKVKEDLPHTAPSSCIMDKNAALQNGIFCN
EP2 mod = EP2 receptor modulators, cAMP readout, primary screen, cell-based, HTRF cAMP, PGE2 stimulation; Prostaglandin E2 receptor EP2 subtype (Homo sapiens), P43116; EP2-expressing cells, cAMP HTRF FRET, PGE2 co-stimulation; induction, % at 25 µM; actives 0.83% (n = 260,000);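 active means compounds whose cAMP rise, as percent of the full-agonist control response, exceeds 60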;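 further: rat C6 glioma line stably carrying human EP2 under a CMV promoter; the protocol text gives 20 µM as final concentration; 100% = response of wells given 1 µM PGE2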
* hit, by the source's call; · = no result given; ! = not confirmed by another sample. Hits are enriched below; roughly 3.1% of the tested compounds scored in any of these assays.

SMILES	KCC2 mod	EP2 antag	S1P3 antag	EP2 mod
Cc1nn(C)cc1S(=O)(=O)NCCNC(=O)c1ccccn1	·	6.3	·	-74.3
CC(SCc1ccccc1)C(=O)Nc1ccc(F)cc1 (configuration not stated)	-0.379	6.3	1.4	-31.6
O=C(Nc1ccc2nn(-c3ccccc3)nc2c1)c1cccnc1	0.562	39.8*	26.3	-13.4
COc1ccc(/C=N/n2c(-c3cccs3)n[nH]c2=S)cc1	30.7*	17.6	·	14.1
COc1ccc(NC(=O)c2ccccc2C)c(OC)c1	0.974	2.0	-8.9	12.1
O=C1c2ccccc2C(=O)N1SC1CCCCC1	1.9	87.1*	-40.2	-35.7
CCSc1n[nH]c2nc3c(c(=O)n12)C1(CCCCC1)Cc1ccccc1-3	-1.29	10.0	-9.3	18.4
CC1CC(C)CN(C(=O)COc2ccc([N+](=O)[O-])cc2Cl)C1 (configuration not stated)	-0.895	-0.8	-0.2	10.8
Cc1cc(-c2cnc(C)nc2C2CCCN(C(=O)c3ccco3)C2)on1 (configuration not stated)	·	·	·	5.2
Cn1c(-c2sc3ccccc3c2Cl)n[nH]c1=S	12.7*	13.5	·	1.0
CC(C)(C)OC(=O)N1CCC[C@@H](C(=O)c2ccc3c(c2)OCO3)C1	·	·	·	-77.0
Cc1nn(C)cc1-c1n[nH]c(=S)n1-c1ccc(F)cc1	0.573	3.1	-3.9	11.4
COc1ccc(/C(O)=C2/C(=O)C(=O)N(Cc3cccnc3)C2c2ccc(OC)c(OC)c2)c(C)c1 (configuration not stated)	·	11.9	·	27.1
COc1nccnc1NS(=O)(=O)c1ccc(NC(=S)NC(=O)/C=C/c2ccc(C)cc2)cc1	·	72.2*	·	-103.7
COc1ccc(-c2nn(C)c3sc(C(=O)NCc4ccco4)cc23)cc1OC	-0.359	11.5	33.2	4.0
O=c1cc(CSc2nnc(Nc3ccccc3)s2)nc2sccn12	-0.682	1.1	·	-27.5
COc1cc(N=c2ssnc2Cl)cc(OC)c1OC	0.311	129.5*	-91.0	-40.0
CCCCN(CC)S(=O)(=O)c1ccc2c(c1)CCCN2C(C)=O	-0.562	10.9	-11.4	-8.6
O=C(NC1CCCCC1)N1CCC(NC(=O)C23CC4CC(CC(C4)C2)C3)CC1	·	5.5	·	4.7
COCCn1nnnc1C(C(C)C)N(Cc1ccccc1)Cc1cc2cc(C)c(C)cc2[nH]c1=O (configuration not stated)	·	13.1	·	53.7
COc1ccc(C(=O)COC(=O)c2ccc(OC)c(OC)c2)cc1OC	0.622	14.7	-3.2	15.9
Cc1ccc(C)c2[nH]c(=O)c(C(c3nnnn3Cc3ccccc3)N3CCCCCC3)cc12 (configuration not stated)	·	15.2	·	74.8*
CCN(CC)C(=S)NC(=O)c1ccc(OC)c(Br)c1	96.2*	1.2	-20.3	-18.7
NC(=O)c1cccc(-c2cc(Nc3ccc(OC(F)(F)F)cc3)ncn2)c1	-1.33	59.5*	·	-23.5
COc1ccc2ccccc2c1CN(CCN1CCOCC1)Cc1cccnc1	·	5.7	·	-31.4
SMILES	KCC2 mod	EP2 antag	S1P3 antag	EP2 mod
CC1(C)CC(=O)C(C(c2cccc(O)c2O)C2C(=O)CC(C)(C)CC2=O)C(=O)C1	·	41.2*	·	23.6
CS(=O)(=O)N1CCN(S(=O)(=O)c2ccccc2)C1	·	6.7	·	2.6
CCOC(=O)c1cnn(-c2sc(C(=O)OCC)c(C)c2C(=O)OCC)c1N	43.2*	9.9	-24.2	·
CCOc1ccc(OCCSc2nnnn2-c2ccccc2)cc1	-0.0898	13.1	·	-5.4
CC(NC(=O)c1nccc2ccccc12)c1nc(-c2ccncc2)n[nH]1 (configuration not stated)	·	5.2	·	-26.0
C[N+](C)(C)c1nc(N)nc2c1ncn2[C@H]1O[C@@H](CO)[C@H](O)[C@H]1O	·	44.6*	·	-2.5
O=C(NC(=S)N1CCN(Cc2ccc3c(c2)OCO3)CC1)c1ccc(Cl)cc1	75.2*	11.3	-9.7	-8.1
Cc1ccc(N=Nc2ccc(O)c3ncccc23)cc1	11.2*	4.9	3.5	-10.6
Cn1c(=O)sc2cc(S(=O)(=O)NCC3CC4CCC3C4)ccc21 (configuration not stated)	·	8.0	·	-86.2
COc1ccc(-c2ccc(=O)n(CC3CCN(C(=O)c4ccc5c(c4)OCO5)CC3)n2)cc1	·	·	·	-27.0
O=C(O)C1CCN(c2nc(-c3ccccc3)nc3c2oc2ccccc23)CC1	-2.85*	13.4	22.9	33.5
COc1ccc([C@@H](Nc2ccccn2)c2cc(C(C)(C)C)cc(C(C)(C)C)c2O)cc1	·	45.9*	·	36.2
CCOC(=O)c1ccccc1NC(=O)N[C@@H](C)C(=O)OC	-3.37*	4.6	·	2.0
CCN1/C(=C/c2ccc3cc(C)ccc3[n+]2CC)Sc2ccc(C)cc21	·	13.9	·	-62.2
O=C(N/N=C/c1ccc([N+](=O)[O-])s1)c1ccccc1Br	0.896	13.8	·	0.5
Cc1ccccc1-n1c(N)c(C(=O)Nc2ccc(F)cc2)sc1=S	0.594	7.2	-3.1	-47.1
C=CCn1c(-c2ccc(OC)cc2)nc2ccccc21	·	8.8	-27.0	7.7
c1ccc(OCCSc2nnnn2-c2ccccc2)cc1	-3.83*	3.8	-17.5	-3.2
COc1ccc(OC)c2sc(NC(=O)c3ccc(Br)s3)nc12	6.15*	14.1	-42.1	-18.3
C[C@@H]1C[C@H](C)CN(S(=O)(=O)c2cc(Cl)c(Oc3ccc([N+](=O)[O-])cc3Cl)c(Cl)c2)C1	·	43.9*	·	13.4
CCOC(=O)c1cc2c(ccn2C)n1Cc1ccccc1C	-0.834	3.9	-36.9	62.0*
Cc1ccc(NC(=O)c2ccccc2NS(=O)(=O)c2ccc(Cl)s2)cc1S(=O)(=O)N1CCOCC1	-4.22*	11.6	-15.8	-11.1
CC[n+]1c(/C=C/c2ccc(N(C)C)cc2)ccc2cc(C)ccc21	·	20.4	·	-67.5
Cc1nnc(N2C(=O)C(O)=C(C(=O)c3ccco3)C2c2ccc(C(C)(C)C)cc2)s1 (configuration not stated)	-0.584	57.2*	·	12.1
Cc1nc(NCCc2ccc(S(N)(=O)=O)cc2)c2c(C)c(C)sc2n1	20.9*	16.0	·	-3.4
SMILES	KCC2 mod	EP2 antag	S1P3 antag	EP2 mod
COCCNC(=O)CN1N=C(c2ccc(C)cc2)Cn2c(cc3ccccc32)C1=O	·	·	·	-41.6
CCCCC(CC)CN=C(N)NC(N)=NCCCCCCN=C(N)NC(N)=NCC(CC)CCCC (configuration not stated)	·	71.2*	·	-15.2
CCN1/C(=C/c2ccc3cc(OC)ccc3[n+]2CC)Sc2cc(C)ccc21	·	63.9*	·	-94.3
COc1ccc(NC(=O)CSc2nnc(Cc3ccccc3)n2-c2ccc(OC)cc2)cc1	·	8.2	·	31.4
O=c1[nH]n2c(=O)c3c([nH]c2c1N=Nc1cccc(C(F)(F)F)c1)CCCC3	-2.08	9.3	·	17.4
Cc1ccc(-c2cc3ccccc3nc2N2CCCC2)cc1	·	11.2	·	62.0*
O=C1C2CCCN2C(c2cccc(F)c2)N1c1cccc(Cl)c1 (configuration not stated)	1.01	4.7	68.1*	21.8
Cc1cccc(NC(=O)Cn2cnc3sc(C)c(C)c3c2=O)c1C	·	10.3	·	-8.7
CCS(=O)(=O)c1ccc(Sc2nncn2C)c([N+](=O)[O-])c1	1.12	15.4	-16.4	12.2
COC(=O)c1cc2sc(Cl)cc2n1CC(=O)Nc1cccc(SC)c1	1.32	28.6	58.6*	15.3
CC(C)C1=C[C@@]23CC[C@@H]4[C@](C)(CCC[C@@]4(C)C(=O)O)[C@@H]2C[C@@H]1[C@H](C(=O)O)[C@@H]3C(=O)O	·	49.8*	·	4.6
